Data taken from PubChem BioAssay (EPA / NIEHS).
Several values for one entry are separate records, joined by “and”; a condition that tells them apart may be missing. Equal entries are not always repeated. Results filed as inconclusive are left out. The source holds several records for some structures; these can differ, active in one and inactive in another. Activity calls are given as the source filed them. How the source made its calls, unless noted: active means hit-call score of the fitted dose curve at least 0.9, where 1 is the maximum; inactive means score below 0.9.

How the values were obtained:
[1] = biological target: Hepatocyte nuclear factor 3-beta (Homo sapiens) (UniProt Q9Y261); experiment: ATG_FoxA2_CIS: Attagene CIS-FACTORIAL HepG2 Assay for human Forkhead box A2 (FOXA2) (AID 2282942); conditions: HepG2 cis-reporter transcription factor activity, 24 h; actives raise or lower the signal
How it was run: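 Endogenous transcription factor activity was read in HepG2 cells carrying transiently transfected cis-promoter reporter units. After 24 h dosing, reporter mRNA was quantified by RT-PCR and capillary electrophoresis, and values fitted bidirectionally versus DMSO.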

[2] = ATG_TA_CIS: Attagene CIS-FACTORIAL HepG2 Assay for human TA Basal Promoter (AID 2282964); conditions: HepG2 Attagene CIS-factorial TA basal promoter reporter; actives raise or lower the signal
How it was run: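 Transfected HepG2, 24 h compound exposure; RNA → RT-PCR → FAM primer extension → HpaI cut → CE fluorescence. Gain/loss-of-signal fitted against DMSO negative control. Background-control readout.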

[3] = biological target: Oxysterols receptor LXR-alpha (Homo sapiens) (UniProt Q13133); experiment: ATG_LXRa_TRANS: Attagene TRANS-FACTORIAL HepG2 Assay for human Liver X Receptor alpha (LXRa) (AID 2282980; active means hit-call score of the fitted dose curve at least 0.9, where 1 is the maximum); conditions: HepG2 Attagene TRANS reporter, LXRa transactivation
How it was run: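 HepG2 cells transiently transfected with GAL4-UAS reporter units for chimeric NR-Gal4 proteins, exposed to chemicals for 24 h. Reporter mRNA quantified by RT-PCR and capillary electrophoresis; gain of signal fitted relative to DMSO.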

[4] = biological target: human Retinoid X Receptor beta (RXRb), RXRB (gene 6257) (UniProt P28702); experiment: ATG_RXRb_TRANS: Attagene TRANS-FACTORIAL HepG2 Assay for human Retinoid X Receptor beta (RXRb) (AID 2283013; active means hit-call score of the fitted dose curve at least 0.9, where 1 is the maximum)
How it was run: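 Transfect HepG2 with GAL4-UAS multi-reporter constructs (chimeric NR-Gal4, TRANS format); dose compound 24 h; isolate RNA, RT-PCR, FAM primer extension, HpaI digest; quantify by capillary electrophoresis; positive direction vs DMSO.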

[5] = biological target: human Thyroid Receptor alpha (THRa1), THRA (gene 7067) (UniProt P10827); experiment: ATG_THRa1_TRANS: Attagene TRANS-FACTORIAL HepG2 Assay for human Thyroid Receptor alpha (THRa1) (AID 2283014; active means hit-call score of the fitted dose curve at least 0.9, where 1 is the maximum)
How it was run: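 HepG2 cells transiently transfected with chimeric NR-Gal4 and GAL4-UAS reporter units, dosed 24 h. Reporter mRNA quantified by RT-PCR, fluorescent labeling, HpaI digestion and capillary electrophoresis; gain-of-signal fit versus DMSO.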

[6] = ATG_TCF_b_cat_CIS: Attagene CIS-FACTORIAL HepG2 Assay for human T-Cell-Factor with beta-catenin (TCF/b-cat) (AID 2282965); conditions: HepG2 TCF/beta-catenin cis-reporter transcription, actives raise or lower the signal
How it was run: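 Using capillary electrophoresis as the read-out, labelled reporter cDNA fragments from transiently transfected HepG2 were sized and quantified. Exposure lasted 24 hours; activity in either direction was referenced to DMSO.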

CD38, CD38 (gene 952) = experiment: BSK_SAg_CD38: BioMAP Diversity Plus: SAg Assay for CD38 Biomarker Activity (AID 2283087); conditions: primary human HUVEC with PBMC; actives raise or lower the signal
How it was run: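 Human HUVEC plus PBMC co-culture stimulated with superantigen; CD38 measured by ELISA 24 h after chemical dosing. Fluorescence read-out, bidirectional fit against DMSO; cytotoxicity tracked in parallel by SRB and Alamar Blue.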

[7] = read-out: Monocyte Chemoattractant Protein-1 (MCP1), CCL2 (gene 6347); experiment: BSK_SAg_MCP1: BioMAP Diversity Plus: SAg Assay for Monocyte Chemoattractant Protein-1 (MCP1) Biomarker Activity (AID 2283090); conditions: primary human HUVEC with PBMC; actives raise or lower the signal
How it was run: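 MCP-1 levels in the endothelial–PBMC SAg co-culture were quantified by ELISA at 24 h post-dosing; both increases and decreases versus DMSO scored. Cytotoxicity monitored by SRB total protein in parallel cultures.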

[8] = read-out: E-selectin (Homo sapiens) (UniProt P16581); experiment: BSK_SAg_Eselectin: BioMAP Diversity Plus: SAg Assay for Eselectin Biomarker Activity (AID 2283091); conditions: primary human HUVEC with PBMC; actives raise or lower the signal
How it was run: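 Human umbilical vein endothelial cells co-cultured with peripheral blood mononuclear cells, SAg system. E-selectin is measured by ELISA 24 h after dosing and fitted bidirectionally against DMSO. Cytotoxicity is checked by SRB staining of parallel cultures.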

[9] = read-out: Monokine induced gamma interferon (MIG), CXCL9 (gene 4283); experiment: BSK_SAg_MIG: BioMAP Diversity Plus: SAg Assay for Monokine induced gamma interferon (MIG) Biomarker Activity (AID 2283092); conditions: primary human HUVEC with PBMC; actives raise or lower the signal
How it was run: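 Values reflect bidirectional fitting of ELISA-measured MIG against DMSO vehicle, taken 24 h after dosing of a co-culture of human umbilical vein endothelial cells and peripheral blood mononuclear cells.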

[10] = read-out: Interleukin-8 (IL8), CXCL8 (gene 3576); experiment: BSK_SAg_IL8: BioMAP Diversity Plus: SAg Assay for Interleukin-8 (IL8) Biomarker Activity (AID 2283094); conditions: primary human HUVEC with PBMC; actives raise or lower the signal
How it was run: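 ELISA read-out of IL-8 in a primary human vascular co-culture (umbilical vein endothelium plus PBMC), taken 24 h after compound addition. Values derive from bidirectional fits against DMSO negative controls.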

[11] = BSK_SAg_Proliferation: Cell Proliferation Assessment in the BioMAP Diversity Plus: SAg Assay (AID 2283095); conditions: primary human HUVEC with PBMC;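 further: relative cell number as total protein by SRB absorbance in sub-confluent culture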
How it was run: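 Cells (endothelium plus PBMC, human primary) were dosed with chemical, cultured 96 h, fixed in 10% TCA and stained with 0.1% SRB. Absorbance at 560 nm gave relative protein, fitted bidirectionally relative to DMSO.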

[12] = BSK_SAg_SRB: Viability Assessment in the BioMAP Diversity Plus: SAg Assay (AID 2283096); conditions: primary human HUVEC with PBMC;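 further: cells read one day after compound addition; hits may be either gain or loss of signal compared with DMSO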
How it was run: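 Endothelial/PBMC primary human co-culture; compound 24 h; fix 10% TCA, stain 0.1% SRB, A560; protein content as cytotoxicity proxy; bidirectional curve fit, DMSO = baseline.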

[13] = read-out: Interferon-inducible T-cell alpha chemoattractant (ITAC), CXCL11 (gene 6373); experiment: BSK_hDFCGF_ITAC: BioMAP Diversity Plus: hDFCGF Assay for Interferon-inducible T-cell alpha chemoattractant (ITAC) Biomarker Activity (AID 2284251); conditions: primary human foreskin fibroblasts
How it was run: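 ELISA readout of I-TAC after 24 h chemical exposure; human dermal foreskin fibroblast primary cells. Positive-direction fitting vs DMSO baseline. Parallel SRB total-protein staining (0.1% SRB after 10% TCA fixation, 560 nm) flags cytotoxicity.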

[14] = read-out: Epidermal growth factor receptor (EGFR), EGFR (gene 1956); experiment: BSK_BE3C_EGFR: BioMAP Diversity Plus: BE3C Assay for Epidermal growth factor receptor (EGFR) Biomarker Activity (AID 2284281); conditions: primary human bronchial epithelial cells
How it was run: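 Primary human lung bronchial epithelial cells; compound, 24 h; EGFR measured by ELISA; positive-direction fit vs DMSO baseline.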

KRT18 (gene 3875) = experiment: BSK_BE3C_Keratin818: BioMAP Diversity Plus: BE3C Assay for Keratin 818 Biomarker Activity (AID 2284282); conditions: primary human bronchial epithelial cells
How it was run: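 Chemicals are added to human lung bronchial epithelial primary cells (BE3C system) and incubated 24 h. Keratin 8/18 is then measured by ELISA, with parallel SRB total-protein staining gauging overt cytotoxicity.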

[15] = read-out: Matrix Metallopeptidase 9 (MMP9), MMP9 (gene 4318); experiment: BSK_BE3C_MMP9: BioMAP Diversity Plus: BE3C Assay for Matrix Metallopeptidase 9 (MMP9) Biomarker Activity (AID 2284283); conditions: primary human bronchial epithelial cells
How it was run: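 Human primary bronchial epithelial cells exposed 24 h to compound. MMP9 quantified by ELISA. SRB total-protein staining of parallel cultures assesses cytotoxicity. Positive-direction fit relative to DMSO.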

[16] = read-out: TIMP metallopeptidase inhibitor 2 (TIMP2), TIMP2 (gene 7077); experiment: BSK_hDFCGF_TIMP2: BioMAP Diversity Plus: hDFCGF Assay for TIMP metallopeptidase inhibitor 2 (TIMP2) Biomarker Activity (AID 2284289); conditions: primary human foreskin fibroblasts
How it was run: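 Primary human foreskin fibroblasts in the hDFCGF system, dosed for 24 h; TIMP-2 level measured by ELISA, fitted in the positive direction against DMSO; cytotoxicity checked in parallel by sulforhodamine B total protein staining.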

[17] = read-out: Thrombomodulin, THBD (gene 7056); experiment: BSK_LPS_Thrombomodulin: BioMAP Diversity Plus: LPS Assay for Thrombomodulin Biomarker Activity (AID 2284296); conditions: primary human HUVEC with PBMC
How it was run: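 Human umbilical vein endothelial cells co-cultured with PBMC and stimulated with LPS; cell-surface thrombomodulin measured by ELISA 24 hours after compound. Gain or loss versus DMSO; cytotoxicity checked by SRB staining in parallel cultures.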

[18] = biological target: mouse Estrogen Receptor alpha (Era), Esr1 (gene 13982) (UniProt P19785); experiment: NVS_NR_mERa: NovaScreen (NVS) Nuclear Receptor Binding Assay for mouse Estrogen Receptor alpha (Era) (AID 2283378; active means hit-call score of the fitted dose curve at least 0.9, where 1 is the maximum;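 further: hit means loss of bound radioligand signal relative to DMSO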)
How it was run: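 Cell-free radioligand competitive displacement binding, read by filter-based scintillation counting 18 h after dosing. Primary screen run in duplicate at 25 uM, actives retested in concentration series; loss of signal versus DMSO.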

Chain of human Thyroid Receptor alpha (THRa1), THRA (gene 7067) (P10827 whole entry, looked up, the tested form may be a part): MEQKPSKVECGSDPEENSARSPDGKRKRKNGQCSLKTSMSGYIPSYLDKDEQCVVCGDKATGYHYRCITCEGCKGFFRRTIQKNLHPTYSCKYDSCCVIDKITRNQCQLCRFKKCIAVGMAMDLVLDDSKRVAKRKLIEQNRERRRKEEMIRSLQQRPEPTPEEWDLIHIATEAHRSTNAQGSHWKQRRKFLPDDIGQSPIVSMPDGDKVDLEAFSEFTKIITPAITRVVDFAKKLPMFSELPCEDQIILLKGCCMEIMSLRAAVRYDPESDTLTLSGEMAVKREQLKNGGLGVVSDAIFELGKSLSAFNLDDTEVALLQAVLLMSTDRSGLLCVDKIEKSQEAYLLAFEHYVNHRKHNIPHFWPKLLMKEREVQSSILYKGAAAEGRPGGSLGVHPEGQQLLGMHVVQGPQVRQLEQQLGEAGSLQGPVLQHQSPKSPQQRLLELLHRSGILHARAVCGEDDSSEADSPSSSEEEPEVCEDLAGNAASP
Chain of Hepatocyte nuclear factor 3-beta (Homo sapiens) (Q9Y261 whole entry, looked up): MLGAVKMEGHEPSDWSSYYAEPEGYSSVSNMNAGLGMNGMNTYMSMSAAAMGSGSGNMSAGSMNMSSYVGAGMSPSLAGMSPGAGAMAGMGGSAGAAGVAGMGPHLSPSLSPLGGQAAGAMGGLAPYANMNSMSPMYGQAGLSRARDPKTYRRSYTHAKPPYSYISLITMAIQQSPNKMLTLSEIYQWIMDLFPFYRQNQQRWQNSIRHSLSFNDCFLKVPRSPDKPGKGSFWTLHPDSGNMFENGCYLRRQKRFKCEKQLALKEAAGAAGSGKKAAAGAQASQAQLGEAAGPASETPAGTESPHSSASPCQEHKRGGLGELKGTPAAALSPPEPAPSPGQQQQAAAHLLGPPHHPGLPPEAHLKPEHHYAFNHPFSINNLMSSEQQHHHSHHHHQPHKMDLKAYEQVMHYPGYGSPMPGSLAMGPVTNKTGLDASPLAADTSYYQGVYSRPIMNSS
Chain of mouse Estrogen Receptor alpha (Era), Esr1 (gene 13982) (P19785 whole entry, looked up): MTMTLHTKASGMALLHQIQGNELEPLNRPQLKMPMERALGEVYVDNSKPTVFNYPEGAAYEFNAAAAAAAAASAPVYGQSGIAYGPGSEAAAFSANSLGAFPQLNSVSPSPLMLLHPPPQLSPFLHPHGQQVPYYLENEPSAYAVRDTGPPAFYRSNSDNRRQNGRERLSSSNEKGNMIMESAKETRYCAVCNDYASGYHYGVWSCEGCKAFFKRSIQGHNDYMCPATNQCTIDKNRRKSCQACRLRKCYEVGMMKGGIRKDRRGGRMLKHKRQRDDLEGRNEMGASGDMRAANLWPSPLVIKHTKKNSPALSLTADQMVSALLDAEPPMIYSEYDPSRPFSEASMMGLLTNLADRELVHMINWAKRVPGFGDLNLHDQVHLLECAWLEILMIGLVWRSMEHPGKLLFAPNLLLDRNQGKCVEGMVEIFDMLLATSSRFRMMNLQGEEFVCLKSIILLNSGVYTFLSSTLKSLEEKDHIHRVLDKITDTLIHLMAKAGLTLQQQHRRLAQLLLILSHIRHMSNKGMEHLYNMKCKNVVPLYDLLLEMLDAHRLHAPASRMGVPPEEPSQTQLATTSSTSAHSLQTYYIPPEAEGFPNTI
Chain of Oxysterols receptor LXR-alpha (Homo sapiens) (Q13133 whole entry, looked up, the tested form may be a part): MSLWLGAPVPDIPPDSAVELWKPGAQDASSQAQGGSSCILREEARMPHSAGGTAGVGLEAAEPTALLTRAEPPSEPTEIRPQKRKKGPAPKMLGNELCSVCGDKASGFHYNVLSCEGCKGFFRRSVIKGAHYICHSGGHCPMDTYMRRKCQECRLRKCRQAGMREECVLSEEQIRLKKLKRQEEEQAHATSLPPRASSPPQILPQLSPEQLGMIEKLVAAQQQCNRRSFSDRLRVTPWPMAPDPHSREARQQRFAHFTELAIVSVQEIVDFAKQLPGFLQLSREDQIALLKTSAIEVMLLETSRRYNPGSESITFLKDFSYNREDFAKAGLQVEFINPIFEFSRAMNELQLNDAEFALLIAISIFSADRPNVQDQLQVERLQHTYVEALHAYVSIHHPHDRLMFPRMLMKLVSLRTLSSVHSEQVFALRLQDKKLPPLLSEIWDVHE
Chain of human Retinoid X Receptor beta (RXRb), RXRB (gene 6257) (P28702 whole entry, looked up, the tested form may be a part): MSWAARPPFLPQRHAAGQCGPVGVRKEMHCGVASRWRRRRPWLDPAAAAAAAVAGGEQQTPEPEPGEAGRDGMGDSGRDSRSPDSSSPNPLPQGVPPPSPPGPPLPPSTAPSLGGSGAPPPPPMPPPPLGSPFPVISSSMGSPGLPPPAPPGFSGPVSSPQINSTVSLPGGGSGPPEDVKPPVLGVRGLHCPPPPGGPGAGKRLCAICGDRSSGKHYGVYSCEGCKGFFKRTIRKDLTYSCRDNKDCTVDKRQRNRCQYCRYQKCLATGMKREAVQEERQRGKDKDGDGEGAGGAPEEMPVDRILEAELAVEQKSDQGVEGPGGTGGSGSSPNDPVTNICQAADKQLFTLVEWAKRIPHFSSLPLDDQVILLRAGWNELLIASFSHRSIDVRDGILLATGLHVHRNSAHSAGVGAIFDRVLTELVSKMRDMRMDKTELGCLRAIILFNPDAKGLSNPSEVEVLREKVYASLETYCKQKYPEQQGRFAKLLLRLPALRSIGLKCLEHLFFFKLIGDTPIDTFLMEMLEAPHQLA
Chain of E-selectin (Homo sapiens) (P16581 whole entry, looked up): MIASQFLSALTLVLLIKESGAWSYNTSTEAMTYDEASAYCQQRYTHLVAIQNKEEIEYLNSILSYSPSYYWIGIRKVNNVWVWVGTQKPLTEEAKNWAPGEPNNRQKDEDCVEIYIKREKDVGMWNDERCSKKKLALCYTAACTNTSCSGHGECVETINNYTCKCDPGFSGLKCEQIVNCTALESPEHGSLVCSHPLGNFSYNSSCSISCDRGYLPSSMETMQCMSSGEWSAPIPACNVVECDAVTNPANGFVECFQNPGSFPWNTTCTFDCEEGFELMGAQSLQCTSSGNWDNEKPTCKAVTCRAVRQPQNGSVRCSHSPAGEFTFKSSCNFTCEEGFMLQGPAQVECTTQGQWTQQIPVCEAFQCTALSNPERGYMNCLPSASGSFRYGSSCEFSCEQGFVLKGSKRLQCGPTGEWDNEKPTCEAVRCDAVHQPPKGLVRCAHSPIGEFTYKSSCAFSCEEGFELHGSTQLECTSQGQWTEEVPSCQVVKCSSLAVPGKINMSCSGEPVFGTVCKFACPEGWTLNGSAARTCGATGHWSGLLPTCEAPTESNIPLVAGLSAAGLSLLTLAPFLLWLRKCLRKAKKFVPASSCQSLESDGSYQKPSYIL

COc1ccc2ccccc2c1
outcome [1]: inactive
outcome [2]: inactive
outcome [3]: inactive
outcome [4]: inactive
outcome [5]: inactive

CC1=CCCC(C)(C)C12CCC(C)O2 (stereo not drawn)
outcome [1]: inactive
outcome [6]: inactive
outcome [3]: inactive
outcome [4]: inactive

COc1ccc(C(=O)c2ccccc2O)c(O)c1
outcome (CD38, CD38 (gene 952)): inactive
outcome [7]: inactive
outcome [8]: inactive
outcome [9]: inactive
AC50 [10]: 29.5 µM (active) and 24.6 µM (active)
outcome [11]: inactive
outcome [12]: inactive
AC50 [13]: 28.3 µM (active)
outcome [13]: inactive
outcome [14]: inactive
outcome (KRT18 (gene 3875)): inactive
AC50 [15]: 10.2 µM (active) and 17.3 µM (active)
outcome [16]: inactive
outcome [17]: inactive

CCC[Si](OC(C)=O)(OC(C)=O)OC(C)=O
outcome (CD38, CD38 (gene 952)): inactive
outcome [7]: inactive
outcome [8]: inactive
outcome [9]: inactive
outcome [10]: inactive
outcome [11]: inactive
outcome [12]: inactive
outcome [13]: inactive
outcome [14]: inactive
outcome (KRT18 (gene 3875)): inactive
outcome [15]: inactive
outcome [16]: inactive
outcome [17]: inactive

CN(C)CCC(c1ccc(Cl)cc1)c1ccccn1 (stereo not drawn)
outcome [2]: inactive
outcome [6]: inactive
outcome (CD38, CD38 (gene 952)): inactive
outcome [7]: inactive
outcome [8]: inactive
outcome [9]: inactive
outcome [10]: inactive
outcome [11]: inactive
outcome [12]: inactive

Cc1c(C(N)=O)cc([N+](=O)[O-])cc1[N+](=O)[O-]
outcome (CD38, CD38 (gene 952)): inactive
outcome [7]: inactive
outcome [8]: inactive
outcome [9]: inactive
outcome [10]: inactive
outcome [11]: inactive
outcome [12]: inactive
outcome [13]: inactive
outcome [14]: inactive
outcome (KRT18 (gene 3875)): inactive
AC50 [15]: 15.4 µM (active)
outcome [15]: inactive
outcome [16]: inactive
AC50 [17]: 0.149 µM (active)
outcome [17]: inactive

CC1=C(CC=O)C(C)(C)CCC1
outcome [1]: inactive
outcome [2]: inactive
outcome [6]: inactive
outcome [3]: inactive

CCCCCCCCCCCCCC
outcome [1]: inactive
outcome [2]: inactive
outcome [6]: inactive
outcome [3]: inactive
outcome [4]: inactive

CCC(C)NC(N)=O (stereo not drawn)
outcome [2]: inactive
outcome [6]: inactive
outcome [3]: inactive

CC(C)C1OCCN1CCOC(=O)NCCCCCCNC(=O)OCCN1CCOC1C(C)C (stereo not drawn)
outcome (CD38, CD38 (gene 952)): inactive
outcome [7]: inactive
outcome [8]: inactive
outcome [9]: inactive
outcome [10]: inactive
outcome [11]: inactive
outcome [12]: inactive
outcome [13]: inactive
outcome [14]: inactive
outcome (KRT18 (gene 3875)): inactive
outcome [15]: inactive
outcome [16]: inactive
outcome [17]: inactive

COC(=O)c1ccccc1
outcome [2]: inactive
outcome [6]: inactive
outcome [3]: inactive
outcome [5]: inactive

CCCCCCCCCCC1CO1 (stereo not drawn)
outcome [1]: inactive
AC50 [2]: 153 µM (active)
outcome [4]: inactive
outcome [5]: inactive
outcome (CD38, CD38 (gene 952)): inactive
outcome [7]: inactive
AC50 [8]: 20 µM (active)
outcome [9]: inactive
outcome [10]: inactive
AC50 [11]: 32.5 µM (active)
outcome [12]: inactive

Nc1nc(N)c2nc(-c3ccccc3)c(N)nc2n1
outcome [18]: inactive

CC(C)CC(=O)C1C(=O)c2ccccc2C1=O
outcome [18]: inactive

CCCCCCCCOCCCN
outcome [18]: inactive

Cc1oc(C)c(C(=O)Nc2ccccc2)c1C
outcome [18]: inactive

COC(=O)CCCC(=O)O
outcome [18]: inactive

COc1ccc(COC=O)cc1
outcome [18]: inactive

CNC(=O)Nc1ccc(Cl)c(Cl)c1
outcome [18]: inactive

Cc1cccc(NC(=S)N(C)C)c1
outcome [18]: inactive
